Screens from PubChem BioAssay.
Vif-A3G inh: Vif-A3G binding inhibition. Q9HC16. HeLa A3G-eYFP + Vif (tagged APOBEC3G with the HIV-1 protein that degrades it), YFP fluorescence, overnight. Potency, µM (doses to about 46.1 µM), for the others: top-dose activity, negative = active, hits mostly inhibitors. hit rate 0.076% among 410,000. AID 602310; also: potency is read from the fitted curve at half-maximal effect; % is scaled to controls: 0 for no effect and ±100 for the full control effect; nearly all actives have a fitted effect of over 60% in size
Target sequence (Q9HC16 whole entry, looked up): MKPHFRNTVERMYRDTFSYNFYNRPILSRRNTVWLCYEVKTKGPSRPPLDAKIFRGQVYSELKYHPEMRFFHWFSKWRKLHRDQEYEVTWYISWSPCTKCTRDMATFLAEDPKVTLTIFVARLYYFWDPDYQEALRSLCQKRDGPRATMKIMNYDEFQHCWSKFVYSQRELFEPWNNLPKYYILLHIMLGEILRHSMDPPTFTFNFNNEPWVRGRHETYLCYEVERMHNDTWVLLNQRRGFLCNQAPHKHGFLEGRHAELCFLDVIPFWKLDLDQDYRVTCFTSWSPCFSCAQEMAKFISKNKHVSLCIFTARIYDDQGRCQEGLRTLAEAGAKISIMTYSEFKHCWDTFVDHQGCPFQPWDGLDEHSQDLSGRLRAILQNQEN
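Read-out is eYFP fluorescence (Ex 488/Em 500-530) from Vif-expressing HeLa A3G-eYFP cells; more signal means A3G escaped Vif-mediated degradation. Cells plated overnight, compound pinned in, incubated overnight at 37 deg C.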
Chronic BCR inh: chronic active BCR signaling inhibition | Potency, µM (titrated, usually from 46.1 µM), inactives show top-dose activity change, negative = inhibition, usual class: inhibitors | ABC-DLBCL IkBa-CBG/CBR reporter, luminescence ratio, 4 h | AID 493014 | hit rate 0.05% among 340,000; active = well fitted inhibition curve with a large enough effect in the signal ratio, with a control signal flat, not every such curve was filed as active; inconclusive = small, poorly fitted or top-dose-only effect, or effect the other way, or a change in a side signal; the % refers to the signal ratio;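 also: potency is read from the fitted curve at half-maximal effect; plate controls were basal doxycycline-induced cells for no effect and cells given 10 µM MG132 for full effect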
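TMD8 human ABC-DLBCL cells with doxycycline-inducible IκBα–green luciferase fusion and unfused red luciferase, in 0.5% FBS medium; compounds up to 46 uM, 4 h at 37C. Green/red luminescence ratio, filter-overlap corrected, fitted to concentration-response curves.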
uPA surface inh: inhibitors of cell surface uPA generation; cell surface uPA generation assay, qHTS; Potency, µM (series often up to 38.3 µM), inactives show at the highest dose activity change, negative = inhibition, actives largely listed as inhibitors; hit rate 0.31% among 330,000; active = well fitted inhibition curve with a large enough effect; inconclusive = small, poorly fitted or top-dose-only effect; inactive = no such curve, though single readings can be large or run the other way; tested in mouse RAW 264.7 cells; also: potency is read from the fitted curve at half-maximal effect; % is scaled to controls: 0 for no effect and ±100 for the full control effect; nearly all actives have a fitted effect of over 55% in size
TCR act: activates T cell receptor signaling. primary human leukocytes, anti-CD3, IL-2 HTRF, 48 h. Potency, µM (doses to about 9.22 µM), for the others: at the highest dose activation of IL-2 secretion, most hits filed as activators. 330,000 tested, under 10 active. AID 504894; also: % of control where 0% means no effect
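TCR engagement came from a-CD3 beads alone, with compounds added to primary human leukocytes for 48 hr. Secreted IL-2 bridged europium cryptate- and d2-labelled anti-IL-2 antibodies, giving FRET emission at 665nm after 320nm excitation.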
Vif-A3F inh: inhibitors of Vif-A3F interaction | HeLa A3F-eYFP + Vif (tagged APOBEC3F with the HIV-1 protein that degrades it), YFP fluorescence increase | Potency, µM (top dose mostly 46.1 µM), inactives show at the highest dose activity, negative = active | hit rate 0.2% among 390,000 | AID 602313; also: potency is read from the fitted curve at half-maximal effect; % of control where 0% means no effect; nearly all actives have a fitted effect of over 65% in size
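Fluorescence increase (Ex 488/Em 500-530) after overnight compound treatment at 37 deg C flags inhibition of Vif-driven A3F-eYFP loss in stable HeLa A3F-eYFP/Vif cells seeded overnight beforehand.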
MBNL1 CUG block: inhibitors of human MBNL1 binding to CUG repeat RNA | Q9NR56 | AID 2675 | TR-FRET MBNL1-His/biotin-(CUG)12 binding, 665/545 ratio | Potency, µM (titrated, usually from 57.5 µM), inactives show at the highest dose activity change, negative = inhibition, usual class: inhibitors | hit rate 0.036% among 280,000; active = well fitted inhibition curve with a large enough effect in the signal ratio, with a control signal flat, not every such curve was filed as active; inconclusive = small, poorly fitted or top-dose-only effect, or effect the other way, or a change in a side signal; inactive = no such curve, though single readings can be large or run the other way; the % refers to the signal ratio; also: potency is read from the fitted curve at half-maximal effect; % is scaled to controls: 0 for no effect and ±100 for the full control effect
Target sequence (Q9NR56 whole entry, looked up): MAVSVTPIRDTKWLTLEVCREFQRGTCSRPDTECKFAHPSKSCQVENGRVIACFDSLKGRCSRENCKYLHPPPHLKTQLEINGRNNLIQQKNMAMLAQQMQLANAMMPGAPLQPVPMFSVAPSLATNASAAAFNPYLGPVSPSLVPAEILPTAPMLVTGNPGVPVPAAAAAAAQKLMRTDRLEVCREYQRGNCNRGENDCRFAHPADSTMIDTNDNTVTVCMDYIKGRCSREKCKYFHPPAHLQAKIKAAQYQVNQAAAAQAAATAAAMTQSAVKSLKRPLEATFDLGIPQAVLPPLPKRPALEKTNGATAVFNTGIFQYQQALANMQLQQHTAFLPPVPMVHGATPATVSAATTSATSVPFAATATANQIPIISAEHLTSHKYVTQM
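MBNL1-His + Biotin-(CUG)12, cpd titration 92 nM–58 uM; Tb anti-His Ab 0.055 ng/ul, SA-XL665 5 nM (final); 60 min RT; ratiometric 665/545 nm, Ex 340 nm; normalized to buffer and full-complex controls.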
* hit, by the source's call; i = inactive; ? = inconclusive; nt = no result shown; ! = a repeat was not active; [ ] = another dose, or the depositor's remark. Rows were chosen to be rich in hits. Some 0.54% of all compounds tested hit in one or more screens of this group. Unless noted, calls follow the shape of the dose curve; as a rule, active = well fitted curve in the direction sought with a large enough effect; inconclusive = small, poorly fitted or top-dose-only effect, or another doubt; inactive = no such curve, though single readings can be large; an effect the other way counts as inactive or inconclusive.

SMILES	Vif-A3G inh	Chronic BCR inh	uPA surface inh	TCR act	Vif-A3F inh	MBNL1 CUG block
COc1ccc(COc2cc(-c3cccc(OC)c3)nc3ccc(N)cc23)cc1	?	?	1.12µM*	-2.1%	-0.2%	49.5%
C[N+](C)(C)c1ccc(/C=C/c2ccnc3ccccc23)cc1	7.5%	nt	nt	nt	nt	nt
CC(C)(C)n1ncc2c(=O)n(Cc3c(F)ccc(F)c3Cl)cnc21	2.1%	nt	nt	nt	nt	nt
O=C(C[n+]1cccc2cccc(O)c21)c1ccc(Br)cc1	1.3%	nt	nt	nt	nt	nt
Fc1ccc(COc2ccc3ccccc3c2CNc2nn[nH]n2)cc1	12.6µM*	?	-5.8%	-5.6%	-0.7%	i
NC(=O)C1CCN(C2=C(NS(=O)(=O)c3ccc(Br)cc3)C(=O)c3ccccc3C2=O)CC1	-16.0%	23.3%	-4.9%	3.7%	2.0%	?
CCCCCCCCCC[n+]1cccc2c3ccccc3ccc21	-14.9%	?	0.708µM*	-15.4%	4.7%	?
COc1ccc(/C=N/NC(=O)c2ccc(CSc3nc(C)cc(C)n3)cc2)c(OC)c1OC	?	-3.3%	-12.6%	8.3%[46.1 µM]	3.2%	-2.0%
CC1(C)CC(=O)C2=C(C1)NC(Nc1nc3ccccc3o1)=NC2c1ccccc1Cl (stereo not given)	0.7%	nt	nt	nt	nt	nt
O=C(NC1CCCCC1)[C@@H]1CC=C[C@@H]2CCN(Cc3ccc(Cl)c(Cl)c3)C(=O)[C@@H]21	-2.5%	nt	nt	nt	nt	nt
COC(=O)C[C@H]1c2cc(F)ccc2S(=O)(=O)N1C1CC1	-1.1%	nt	nt	nt	nt	nt
Cc1sc2ccccc2[n+]1CCCC[n+]1c(C)sc2ccccc21	2.4%	nt	nt	nt	nt	nt
C=C[C@@H]1c2cc(C)ccc2N(S(=O)(=O)c2ccc(C)cc2)[C@H](c2ccc(C(=O)OC)cc2)C1(C#N)C#N	0.0%	nt	nt	nt	nt	nt
Cc1cc(C(=O)COC(=O)c2cccnc2Cl)c(C)n1CC1CCCO1 (stereo not given)	7.7%	?	1.58µM*	-0.7%	3.0%	-5.9%
Fc1ccccc1COc1ccc2ccccc2c1CNc1nn[nH]n1	?	?	-6.3%	-1.0%	-19.9%	19.1%
N#CCSc1ccccc1NC(=O)COC(=O)CCNC(=O)c1ccc([N+](=O)[O-])cc1	-14.7%	-18.7%	2.3%	3.0%	22.4µM*	nt
O=C1c2cccc3c([N+](=O)[O-])c(O)cc(c23)C(=O)N1Nc1ccccc1	?	?	4.4%	0.7%	10µM*	?
CCCCCCN(C(=O)CCl)c1ccccc1	?	?	2.51µM*	0.7%	2.9%	-6.2%
C=C1C=C(C(F)F)n2ncc(C(=O)NCc3ccc(Cl)cc3Cl)c2N1	1.3%	nt	nt	nt	nt	nt
CC(=O)Nc1cc2nn(-c3ccccc3)nc2cc1C	-5.3%	?	5.01µM*	5.0%	1.4%	123.6%
COc1ccc(/C=N/NC(=O)c2ccccc2)cc1CN1CCN(c2ccc(F)cc2)CC1	-0.9%	?	4.3%	-6.7%	-3.3%	-3.0%
COc1ccc(CN2[C@@H](CC(C)=O)c3ccc(/C=C/C(C)=O)cc3S2(=O)=O)cc1	?	nt	?	3.8%	-0.1%	nt
Cc1sc2nc(CSCC(=O)Nc3ccccc3C#N)[nH]c(=O)c2c1C	-2.9%	7.6%	5.4%	0.1%[46.1 µM]	12.6µM*	9.0%
CCOc1ccc2cc(-c3nnc(Nc4ccccc4F)s3)c(=O)oc2c1	6.3%	nt	nt	nt	?	nt
COc1ccc(/C=N/NC(=O)c2ccc(CSc3nc(C)cc(C)n3)cc2)cc1O	-29.9%	16.4µM*	-15.5%	-9.4%[46.1 µM]	7.8%	28.7%
SMILES	Vif-A3G inh	Chronic BCR inh	uPA surface inh	TCR act	Vif-A3F inh	MBNL1 CUG block
COC(=O)CCCC[C@H]1SC[C@H]2NC(=O)N[C@]21O	nt	0.3%	nt	nt	nt	0.316µM*
CN(C)CCCNc1cc(N2CCN(C)CC2)ncn1	0.6%	nt	nt	nt	nt	nt
COc1cccc(N2[C@@H](CC(C)=O)c3ccc(/C=C/C(C)=O)cc3S2(=O)=O)c1	?	nt	3.16µM*	1.1%	4.0%	nt
Cc1ccccc1CN1Cc2cccc3c2[C@H](C=CC3)CC1=O	2.4%	nt	nt	nt	nt	nt
CC(C)(C)n1ncc2c(=O)n(Cc3ccccc3C#N)cnc21	0.8%	nt	nt	nt	nt	nt
CN(C)C(=O)COc1ccccc1C(=O)OCC(=O)N(CCC#N)c1ccccc1	-0.3%	nt	nt	nt	nt	nt
COc1ccc2nc(NC(=O)c3cccc(N4C(=O)CCC4=O)c3)sc2c1	-7.5%	?	4.47µM*	0.5%	0.4%	nt
CCCN(CCC)c1ccc(/C=C/c2ccnc3ccccc23)cc1	11.2µM*	nt	nt	nt	nt	nt
Nc1[nH]c2cc([N+](=O)[O-])ccc2c1-c1ccccn1	?	?	-2.3%	1.7%	10µM*	?
CSc1cccc(NC(=O)c2cc3c(COC(C)=O)cnc(C)c3oc2=O)c1	?	nt	nt	nt	10µM*	nt
COc1ccc2c(Cl)c(C(=O)N/N=C3\CCCC(=O)C3)sc2c1	2.82µM*	-0.7%	4.7%	-0.1%	?	?
CC(C)N1CCc2c(sc(NC(=S)NC(=O)c3ccccc3)c2C#N)C1	?	?	-0.5%	12.5%[46.1 µM]	?	?
O=c1oc2ccccc2cc1-c1nc2ccccc2o1	-19.7%	?	nt	6.9%	-21.0%	?
COc1ccc(-c2cc(C(F)(F)F)c3c(N)c(C(=O)NCCSC)sc3n2)cc1	?	?	4.8%	0.0%	?	19.9%
CCCCC(=O)NC(c1cccc([N+](=O)[O-])c1)c1ccc2cccnc2c1O (stereo not given)	-19.7%	nt	5.01µM*	nt	-1.4%	nt
CCc1cc(OCCN(C)C)ccc1Cl	0.2%	-1.0%	7.9%	-1.6%	8.0%	-7.0%
CCN(CC)c1ccc(/C=c2/sc3nnc(-c4ccccc4C)n3c2=O)cc1	-3.4%	5.9%	12.0%	10.4%	1.26µM*	-5.7%
COc1cc(Br)c(/C=C(\C#N)c2nc3ccccc3[nH]2)cc1OC	-23.5%	nt	nt	nt	25.1µM*	nt
CC(C)(C)n1ncc2c(=O)n(Cc3cc(Cl)ccc3Cl)cnc21	1.9%	nt	nt	nt	nt	nt
CN(C)CCOc1ccc2c(c1)C(=O)C(=Cc1ncc([N+](=O)[O-])n1C)C2	11.2µM*	nt	nt	nt	?	nt
CCOc1ccccc1Nc1nnc(-c2cc3cc(OC)ccc3oc2=O)s1	-15.8%	?	nt	nt	7.08µM*	nt
CCN(Cc1cccc(S(=O)(=O)O)c1)c1ccc(C(=C2C=CC(=[N+](CC)Cc3cccc(S(=O)(=O)O)c3)C=C2)c2ccc(O)cc2S(=O)(=O)O)cc1	6.8%	nt	nt	nt	nt	nt
CCOc1ccc(-n2nc3c(SCCN4CCCC4)nnc(C)c3c2C)cc1	?	-8.9%	-4.8%	-9.4%[46.1 µM]	?	20.5%
C[N+]1(CC(=O)c2cccc([N+](=O)[O-])c2)CCOCC1	2.2%	nt	nt	nt	nt	nt
O=C(Cc1ccc(OCC2CCCCC2)cc1)NO	-8.1%	nt	nt	nt	nt	nt
O=C(Nc1cccn(Cc2c(F)cccc2Cl)c1=O)NC1CCCCC1	-23.4%	?	11.2µM*	4.8%	-2.9%	2.3%
